# TRAIL sens C8: caspase-8 TRAIL sensitization. NB7+C8 cells + TRAIL, ATPlite viability luminescence. inhibition (viability loss, TRAIL sensitization), % at 10 µM. AID 624354. 360,000 tested, 1% active;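 active means compounds causing at least 50% loss of cell viability in the single-dose screen, relative to plate controls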
# PPC-1+TRAIL kill: PPC-1 cancer cell killing with TRAIL present | 220,000 tested, 0.41% active | PPC-1 cells + TRAIL, ATPLite viability luminescence | cell killing (% activity), % at 4 µM or 5 µM;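 active means cell killing above 50% in the first pass at 4 µM, then a duplicate retest at 5 µM averaging 50% or more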;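 further: plate controls were cells with TRAIL plus DMSO for no effect and medium-only wells lacking cells for full effect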
# KKLEB tox: reduces viability of KKLEB cystic fibrosis airway cells. KKLEB CF airway cells viability, ATPlite luminescence, overnight; hits give low values; cells stimulated with P. aeruginosa culture filtrate. activity change (cytotoxicity), % at 5 µM. 360,000 tested, 0.36% active. AID 602141;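 active means corrected activity change at or below -50% at 5 µM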
# CF NFkB inh: inhibitors of cystic fibrosis induced NF-kB. inhibition, % at 5 µM. 360,000 tested, 0.86% active. AID 588850. KKLEB NF-kB-GFP reporter, PAF-induced, GFP fluorescence overnight;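 active means at least 50% inhibition at 5 µM, scaled per plate between neutral and stimulator controls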;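 further: PAF is a Pseudomonas aeruginosa culture filtrate used as stimulus; plate controls were PAF-stimulated DMSO wells for no effect and unstimulated DMSO wells for full effect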
# iPSC survival up: increases survival of single human iPS cells. hiPSC single-cell survival, ATPlite luminescence; 100% = ROCK inhibitor wells, 0% = DMSO. survival enhancement, % at 20 µM. 360,000 tested, 0.044% active; in the data active means survival enhancement above about 18%;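 further: cells exposed to compounds for 16 hours before the ATP read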
# HIF-2a inh: blocks HIF-2a reporter activity; 786-0 RCC cells HIF-2a reporter, luciferase luminescence, overnight; 360,000 tested, 0.72% active; inhibition, % at 18.8 µM; AID 624352;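 active means inhibition of the luminescence signal of 40% or more relative to plate controls, in a single-dose primary screen at 18.75 µM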
# The depositor's hits bear a star; / = no result shown; ! = not active in a repeat. The list is not random: actives were taken first. Their share in the collection is about 2.2%.
SMILES,TRAIL sens C8,PPC-1+TRAIL kill,KKLEB tox,CF NFkB inh,iPSC survival up,HIF-2a inh
CCc1ccc(/C=C2/SC(=S)N(CCCC(=O)Nc3ccccc3C(=O)O)C2=O)cc1,-10,/,4,12,0,12
COc1ccc(-c2cc3ccc(OCC(=O)NCC4CCC(C(=O)O)CC4)cc3oc2=O)cc1 (centres undefined),59*,/,12,0,-5,-128
COc1ccc(NC(=O)C2(N(CC(C)C)C(=O)Cn3nnnc3N)CCCCC2)cc1,-16,56*,7,2,3,16
COc1ccc(C(=O)Nc2ccc(Oc3nc(C)nc4sc(-c5ccccc5)cc34)cc2)cc1OC,24,9,-53*,48,0,-9
CCCc1nnn(S(=O)(=O)c2ccc([N+](=O)[O-])cc2)c1CCC,0,/,8,4,-1,-6
O=C(c1ccc(OC2CCN(CCc3ccccc3)CC2)cc1)N1CCC(CO)CC1,3,/,-3,-20,0,14
CN(C)CCCN(C(=O)c1ccc([N+](=O)[O-])s1)c1nc2cc3c(cc2s1)OCCO3,11,/,24,-5,0,17
CCN1CCN(Cc2ccc(NC(=O)c3cc(NC(=O)c4cc5cccc(OC)c5o4)cc(OC)c3)cc2C(F)(F)F)CC1,95*,14,-53*!,55*!,-4,7
O=C(N/N=C/c1ccc([N+](=O)[O-])o1)c1cc(-c2cccc(Br)c2)nc2ccccc12,27,4,1,-34,-2,-78
Cc1ccc(Nc2nc(-c3ccccc3)cs2)nc1,43,/,-13,-14,-1,-75
Cc1ccc(C(=O)N/C(=C\c2ccco2)C(=O)NCCN2CCOCC2)cc1,9,/,8,-10,-1,-6
Cc1ccnc(NC(=O)C2CCCN(S(=O)(=O)c3ccc4[nH]c(=O)ccc4c3)C2)c1 (centres undefined),-12,/,3,-17,0,3
O=C(Nc1ccccc1N1CCOCC1)c1cccc(NS(=O)(=O)c2ccc(F)c(F)c2)c1,7,2,0,13,-2,7
Cc1ccc(-c2cc3onc(-c4ccccc4)c3c(=O)n2C)cc1,78*,/,-32,-2,-3,18
O=C(/C=C/c1ccccc1)Nc1ccc2c(c1)C(=O)NC2=O,50*,28,12,-32,-2,-86
CN(NC(=O)C(C)(C)C)c1nc(-c2ccccc2)nnc1C(F)(F)F,56*,19,-4,14,-2,6
CC(C)CC(/C(O)=C(\C#N)c1nc2ccccc2[nH]1)N1C(=O)c2ccccc2C1=O (centres undefined),65*,0,-3,-5,2,33
CN(CC1CCCO1)S(=O)(=O)c1ccc(C(=O)Nc2nnc(-c3ccccc3)o2)cc1 (centres undefined),19,/,0,-43,1,15
O=C1C(c2ccncc2)=C(O)c2ccccc21,54*,25,5,-14,-3,-81
COC(=O)c1c(-c2ccc(OC)cc2)sc2ccc(N3CCOCC3)cc12,13,/,-30,-3,0,-176
CCOC(=O)Cc1c(C)nc2c(-c3ccccc3)cnn2c1C,-1,6,-10,13,-2,-177
COC(=O)c1ccc2c(c1C(=O)OC)CN(S(=O)(=O)C(C)(C)C)[C@H]2CCO,5,/,3,-6,-4,11
Oc1ccccc1C1SC(c2ccccc2O)SC(c2ccccc2O)S1 (centres undefined),-1,/,-88*,91*,-1,33
Cc1ccnc(NC(=O)COc2ccc3c(c2)CCC3)c1,70*,/,-46,28,0,-29
CC(=O)Nc1ccc(C=NNc2nnc(NN=Cc3ccc(NC(C)=O)cc3)c3ccccc23)cc1,64*,/,-28,-13,-6,-70
SMILES,TRAIL sens C8,PPC-1+TRAIL kill,KKLEB tox,CF NFkB inh,iPSC survival up,HIF-2a inh
C[C@H](c1ccccc1)N1C[C@H](COCc2ccccc2)Oc2cc(N3CC[C@H](N(C)C)C3)ccc2S1(=O)=O,13,/,/,/,-1,-13
Cc1ccc(C(=O)O/N=C(\N)c2ccccn2)c(Cl)c1,91*,/,-72*,-13,-1,73*
COc1ccc(C(=O)Nc2nc3cc4c(cc3s2)OCO4)c(OC)c1,51*,34,-54*,49,-1,-308
CC(C)NC(=O)c1onc(CSc2ccc(C(C)C)cc2)c1C(=O)O,-10,96*,3,-8,-1,17
Cc1nc2ccc(NC(=O)c3ccc(Cl)s3)cc2s1,13,22,11,5,-3,-230
COCC(C)n1c(C)cc(C(=O)COC(=O)C2=NN(c3ccccc3)C(=O)CC2)c1C (centres undefined),8,-5,-7,3,0,23
COC(=O)C1=C(CN2CCc3ccccc32)NC(=O)NC1c1cc(C)ccc1C (centres undefined),-6,7,12,21,4,15
